Assay outcomes from PubChem BioAssay.
CHX counter: counter-screen hit for Shiga toxin inhibitors, cycloheximide; cell reporter, cycloheximide protein synthesis inhibition counterscreen; max response, %; actives 12% (n = 300,000); in the data active means max response mostly above about 13%, no sharp cut-off; inactive means mostly below about 14%; further: read at 38.3 µM for the half of the compounds with a filed dose
Pf growth 48h: P. falciparum growth inhibition at 48 hours (one generation); actives 5.9% (n = 310,000); P. falciparum luciferase growth in erythrocytes, 48 h; AID 504832; Potency, µM (top dose mostly 28.7 µM), hits mostly inhibitors
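Growth was read as firefly luciferase luminescence after a 48 h, 37 C, 5% CO2 exposure of compounds to reporter-bearing P. falciparum cultures (0.1% parasitemia, 2% hematocrit final) in Albumax-supplemented RPMI 1640.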
Shiga inhibitor: blocks Shiga toxin action in Vero cells; Vero cells, Shiga toxin protein synthesis inhibition reporter; inhibition, % at 38.7 µM; actives 9.2% (n = 290,000); in the data active means inhibition mostly above about 28%, no sharp cut-off; inactive means mostly below about 43%
HCMV inh: human cytomegalovirus inhibition; activity change, negative = inhibition, % at 57.5 µM; actives 4.5% (n = 410,000); HFF cells, HCMV-luciferase reporter, 72 h; stronger effect = lower value; in the data active means activity change below about -60%; inconclusive means no clear call, values can overlap the other calls; inactive means above about -39%
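Luciferase read-out from HCMV-luciferase-infected HFFs (MOI 1 PFU/cell) 72 h post infection at 37C; compounds added after 16 h cell attachment; activity normalized between buffer-only basal and Salinomycin (10uM) inhibitor controls.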
Pf growth 96h: inhibits malaria parasite growth, 96 h; P. falciparum luciferase reporter growth, 96 h; Potency, µM (doses to about 28.7 µM), usual class: inhibitors; actives 6.9% (n = 320,000); AID 504834
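Two parasite generations (96 h, 37 C, 5% CO2) of compound exposure in infected erythrocytes (0.05% parasitemia, 2% hematocrit). Luciferase-reporter P. falciparum; decreased luminescence indicates inhibited growth, aimed at apicoplast-acting delayed death.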
Large screens that a line does not name were inactive. The list is not random: actives were taken first. Their share in the collection is about 20%. Unless noted, the call rests on the fitted dose curve; in most records, active means well fitted inhibition curve with a large enough effect; inconclusive means small, poorly fitted or top-dose-only effect, or another doubt; inactive means no such curve, though single readings can be large or run the other way.

CCC1Nc2ncnc(N3CCN(c4ccccc4)CC3)c2N(Cc2ccc(Br)cc2)C1=O (centres undefined)	Pf growth 48h 12µM, Pf growth 96h inconclusive (no result: CHX counter, Shiga inhibitor)
CC(=O)c1ccc(NC(=O)CC2Sc3ccccc3NC2=O)cc1 (centres undefined)	none (no result: CHX counter, Pf growth 48h, Shiga inhibitor, Pf growth 96h)
CCOC(=O)Cc1csc(NC(=O)COC(=O)/C=C/c2ccc(OC)cc2)n1	none (no result: CHX counter, Pf growth 48h, Shiga inhibitor, Pf growth 96h)
O=C(CNC(=O)c1ccc([N+](=O)[O-])cc1)c1ccccc1	CHX counter 46, Shiga inhibitor 95
COc1cccc(C(=O)Nc2cccc(-c3ccccc3)c2)c1	CHX counter 42, Shiga inhibitor 78
COc1cc(OC)c2c(c1C(CCN1CCCC1)c1ccc(N(C)C)cc1)OC(=O)CC2c1ccc(N(C)C)cc1 (centres undefined)	none (no result: Pf growth 48h, HCMV inh, Pf growth 96h)
CCn1ccnc1CN(C)Cc1c(C(=O)N2CCCCCCC2)nc2ccc(Cl)cn12	Pf growth 48h inconclusive, Pf growth 96h inconclusive
CCOc1ccc(-n2c(SCC(=O)NCC3CCCO3)nc3c([nH]c4ccccc43)c2=O)cc1 (centres undefined)	none (no result: CHX counter, Pf growth 48h, Shiga inhibitor, Pf growth 96h)
Cc1cc(C(=O)COC(=O)[C@H](C)NC(=O)c2ccco2)c(C)n1Cc1ccco1	CHX counter 35, Shiga inhibitor 59
CC(NC(=O)CN(C)S(=O)(=O)c1ccc(Br)s1)c1ccccc1 (centres undefined)	CHX counter 36, Shiga inhibitor 84
CC(=O)c1ccc(S(=O)(=O)N2CCN(C(C)=O)CC2)cc1	none
CC(C)C1C(=O)N(Cc2cn(CCC3OCCCO3)nn2)CCS(=O)(=O)N1Cc1ccc(-c2ccc(F)nc2)cc1 (centres undefined)	none (no result: CHX counter, Pf growth 48h, Shiga inhibitor, Pf growth 96h)
O=C(CCCc1c[nH]c2ccccc12)N1CCOCC1	CHX counter 19
Cc1ccc(C(c2nnnn2C2CCCC2)N2c3ccccc3CC2C)cc1 (centres undefined)	Pf growth 48h 13.1µM, Pf growth 96h inconclusive
Cc1ncsc1CCC(=O)N1CCCC(Nc2ccc(C(C)C)cc2)C1 (centres undefined)	Pf growth 48h inconclusive, Pf growth 96h inconclusive
O=C1COc2ccc(C(=O)/C=C/c3ccccc3)cc2N1	HCMV inh -84
CCc1ccc(-c2csc(NC(=O)Oc3ccccc3)n2)cc1	CHX counter 24.8, Shiga inhibitor 192.6, Pf growth 96h 11.7µM
CCOC(=O)[C@H]1[C@H]2COc3ccc(Cl)cc3[C@@H]2N2C(=O)c3ccc(F)cc3NC(=O)[C@@]12C	Pf growth 48h 12µM, Pf growth 96h inconclusive (no result: CHX counter, Shiga inhibitor)
CCOC(=O)c1cnn(-c2ccc(OC)cc2)c1C1CCN(C(=O)OC(C)(C)C)CC1	none (no result: CHX counter, Pf growth 48h, Shiga inhibitor, Pf growth 96h)
CCCCn1c(N)c(N(CCOC)C(=O)c2ccc(F)c(S(=O)(=O)N3CCOCC3)c2)c(=O)[nH]c1=O	none (no result: CHX counter, Shiga inhibitor)
COc1ccc2occ(C(=O)c3ccccc3)c2c1	CHX counter 37.7, Shiga inhibitor 66.1
C[N+](C)(C)C(Cc1c[nH]c2ccccc12)C(=O)[O-] (centres undefined)	none (no result: HCMV inh)
COc1ccc(C(CNC(=O)c2ccc(S(=O)(=O)N3CC(C)CC(C)C3)cc2)N(C)C)cc1 (centres undefined)	none (no result: CHX counter, Pf growth 48h, Shiga inhibitor, Pf growth 96h)
CSc1n[nH]c(NCc2ccc(C)cc2)n1	CHX counter 40, Shiga inhibitor 72
Cc1nc(SCc2ccc(Cl)c(Cl)c2)n[nH]1	CHX counter 16, Pf growth 96h inconclusive
COc1ccc(CNC(=O)CN(CC2CCCO2)C(=O)CNS(=O)(=O)c2ccc(F)cc2)cc1 (centres undefined)	Pf growth 96h 10.4µM
COc1cccc(C2C3=C(N=c4s/c(=C\c5ccc(OCC(=O)O)cc5)c(=O)n42)c2ccccc2CC3)c1 (centres undefined)	Pf growth 48h inconclusive, Pf growth 96h inconclusive (no result: HCMV inh)
COCCN(Cc1cc2cc(C)ccc2[nH]c1=O)S(=O)(=O)c1ccc(Cl)cc1	HCMV inh -92
Cc1cc(=O)[nH]c(SC(C)C(=O)Nc2cccc3ccccc23)n1 (centres undefined)	none
COc1ccc(C)cc1NC(=O)Nc1ccc(C(=O)N2CCCC2)cc1	CHX counter 14.2, Shiga inhibitor 48.3
O=C(NCCC1=CCCCC1)C1CCCN(c2nc3ccccc3o2)C1 (centres undefined)	none
Cc1nnc(SCC(=O)c2cc(C)n(-c3ccc4c(c3)OCO4)c2C)s1	CHX counter 18, Pf growth 48h inconclusive, Shiga inhibitor 36, HCMV inh -66
O=C(Nn1cnc2ccccc2c1=O)c1ccc(Br)cc1	CHX counter 41, Shiga inhibitor 90, Pf growth 96h inconclusive
O=C1CSC(c2cn(-c3ccccc3)nc2-c2cccs2)N1Cc1ccccc1 (centres undefined)	none (no result: Pf growth 48h)
COc1cc(/C=C2\C=CC(=O)O2)cc(OC)c1	CHX counter 18 (no result: Pf growth 48h)
O=C(N/N=C/c1cccs1)c1cccc(NC(=O)c2ccc(Cl)cc2)c1	CHX counter 29.1, HCMV inh -97.1, Pf growth 96h inconclusive
CN(CCOc1ccc(-c2ccn(S(=O)(=O)c3c(Cl)cccc3Cl)n2)cc1)c1ccccn1	Pf growth 48h inconclusive, Pf growth 96h 2.6µM
O=C(NCc1ccco1)c1ccc(N2CCOCC2)c([N+](=O)[O-])c1	HCMV inh inconclusive, Pf growth 96h inconclusive
CCOC(=O)CCCSc1nc(-c2ccc3c(c2)OCO3)cc(C(F)(F)F)c1C#N	none
Cc1ccc(C(C)c2c(C)c([N+](=O)[O-])cc(C)c2[N+](=O)[O-])cn1 (centres undefined)	Pf growth 48h inconclusive
C=Cn1cc[n+](CC(=O)c2ccc(-c3ccccc3)cc2)c1	Pf growth 48h 1.5µM, HCMV inh -63, Pf growth 96h inconclusive (no result: Shiga inhibitor)
CCn1ccnc1CN(C)C(=O)c1cc(COc2ccc(OC)c3ccccc23)on1	CHX counter 8.3, Pf growth 48h inconclusive
O=C(Cn1cc(S(=O)(=O)c2ccccc2)c(=O)c2cc3c(cc21)OCO3)Nc1ccc(Cl)cc1	none (no result: CHX counter, Pf growth 48h, Shiga inhibitor, Pf growth 96h)
C=CCN(CCNP(=O)(OCC)OCC)CP(=O)(OCC)OCC	none
CCCCn1c2c(c(=O)n(C)c1=O)C(c1ccc(OC)cc1)N1CCCCCC1=N2 (centres undefined)	Pf growth 48h inconclusive, Pf growth 96h 7.4µM
CCOC(=O)C1(Cc2ccccc2C(F)(F)F)CCN(C2CCN(C(C)C)CC2)CC1	HCMV inh -69, Pf growth 96h 15µM
CCCC(=O)Nc1nc2ccc(NC(=O)c3ccc(Br)o3)cc2s1	Pf growth 48h inconclusive
COc1ccc(S(=O)(=O)N(C)c2nc3ccccc3n3c(CC(C)C)nnc23)cc1	Pf growth 48h inconclusive, Pf growth 96h inconclusive
COc1cc(NC(=O)N2CCNC2=O)cc(C(=O)Nc2cccc(C(F)(F)F)c2)c1	Pf growth 48h inconclusive
S=C(NCc1ccco1)Nc1ccc(N2CCOCC2)cc1	CHX counter 20.2
CCOC(=O)C1CNc2cc(S(=O)(=O)CC)ccc2O1 (centres undefined)	Pf growth 96h inconclusive
COc1ccc(CCNc2cc(C)nc3c(-c4ccc(Cl)cc4)cnn23)cc1OC	none
COc1ccc(C(=O)Nc2ccccc2C(=O)O)cc1Cl	CHX counter 27.4, Shiga inhibitor 65.6
O=Cc1cccn1-c1ccccc1	none
CCN(CC(=O)Nc1cc(Cl)ccc1C)c1ncnc2sc(C)c(C)c12	Pf growth 48h inconclusive, HCMV inh -78, Pf growth 96h inconclusive
O=C1NC(=Nc2ccccc2)S/C1=C\c1cccnc1	none
